High-throughput results as filed in PubChem BioAssay.
Sampled rows, rich in hits. Any-hit rate of the full collection: about 1.4%.
IDE cell activ = boosts human insulin-degrading enzyme activity in HEK cells; FAbeta-B cleavage, fluorescence polarization; 0% vehicle, 100% cell-free pure enzyme wells; 340,000 compounds, 0.073% hits; activation, % at 5.96 µM;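 active = activation above the mean of all tested compounds plus 3 SD, set per screening campaign, cut at about 17% in these data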
IDE cell inh = cellular human IDE inhibition; P14735; 320,000 compounds, 0.41% hits; HEK cells, FAbetaB cleavage, fluorescence polarization; inhibition, % at 5.59 µM;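 active = percent inhibition above the average of all tested compounds plus 3 SD, set per screening campaign, cut at about 16% in these data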;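 note: IDE supplied by intact live HEK cells; FP after avidin binding of uncleaved biotin substrate so inhibition keeps polarization high; 0% = DMSO wells and 100% = 60 µM reference IDE inhibitor Ii1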
HNF4A DNA FP = change in binding of human HNF4 alpha to DNA; HNF4a-FITC DNA binding, fluorescence polarization, 1 h; activity change, % at 10 µM; 360,000 compounds, 0.3% hits; AID 1224865; in the data active = activity change above about 30%, passing the limit was not always enough
Target sequence (P41235 whole entry, looked up): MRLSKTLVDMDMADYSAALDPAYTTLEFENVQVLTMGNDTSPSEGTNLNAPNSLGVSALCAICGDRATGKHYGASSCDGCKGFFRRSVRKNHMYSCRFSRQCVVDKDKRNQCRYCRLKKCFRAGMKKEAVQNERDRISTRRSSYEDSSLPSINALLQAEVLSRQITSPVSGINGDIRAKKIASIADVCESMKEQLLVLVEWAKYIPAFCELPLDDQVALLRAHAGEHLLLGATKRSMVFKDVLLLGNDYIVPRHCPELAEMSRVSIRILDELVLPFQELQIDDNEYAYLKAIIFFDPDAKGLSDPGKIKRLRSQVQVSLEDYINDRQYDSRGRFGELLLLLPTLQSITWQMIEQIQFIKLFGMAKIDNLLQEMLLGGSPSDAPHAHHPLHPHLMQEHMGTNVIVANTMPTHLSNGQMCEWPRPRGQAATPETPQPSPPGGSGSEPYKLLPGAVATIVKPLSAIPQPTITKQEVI
CRFR2-BP ag = agonists of human CRF-binding protein/CRF-R2 receptor complex | 350,000 compounds, 0.46% hits | HEK293 CRF-R2/CRF-BP, calcium dye fluorescence (FLIPR); percent of saturating CRF peptide response | activation, % at 13.2 µM;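 active = activation of at least 50%, plus an integration ratio under a set limit after plate pattern correction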;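 note: plate controls were neutral control wells without compound for no effect and CRF at EC100 for full effect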
TPT1 inh = blocks Candida albicans tRNA 2'-phosphotransferase. recombinant caTPT1, FP RNA substrate dephosphorylation. 300,000 compounds, 0.81% hits. inhibition, % at 5 µM;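 active = inhibition above the mean of all tested compounds plus 3 SD, set per screening campaign, cut at about 24% in these data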;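 note: plate controls were DMSO alone for no effect and ferristatin control at 100 nM for full effect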
caTPT1 confirm = TPT1 (C. albicans) inhibition, confirmation; shares compounds with TPT1 inh; 2,400 compounds, 74% hits; recombinant caTPT1, fluorescence polarization, RNase T1 coupled; inhibition, % at 5 µM;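 active = inhibition above the primary screen limit, the mean inhibition of all tested compounds plus 3 SD, cut at about 25% in these data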
RNase T1 inh = blocks Aspergillus oryzae RNase T1, a TPT1 counter-screen; shares compounds with TPT1 inh; RNase T1 cleavage, fluorescence polarization, 1536-well; inhibition, % at 5 µM; 2,400 compounds, 83% hits;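 active = inhibition above the solvent-only control well mean plus 3 SD, limit set per screening run, cut at about 23% in these data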;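 note: plate controls were DMSO wells with enzyme for no effect and wells without RNase T1 for full effect; inhibitors block cleavage so intact labeled substrate keeps polarization high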
Numbers without * were called inactive; / = not tested or not shown.

SMILES	IDE cell activ	IDE cell inh	HNF4A DNA FP	CRFR2-BP ag	TPT1 inh	caTPT1 confirm	RNase T1 inh
CC(=O)c1ccc(OC(=O)COc2ccccc2Cl)cc1	0	0	2	0	3	/	/
CCOc1ccc(S(=O)(=O)Nc2ccc(C(=O)N3CC(C)OC(C)C3)cc2)cc1 (configuration not stated)	0	-7	-4	36	1	/	/
N#C/C(=C\N1CCN(Cc2ccc3c(c2)OCO3)CC1)c1nc2ccccc2s1	-9	5	30*	12	52*	58*	66*
COC(=O)c1cc(NC(=O)c2cccc(C(F)(F)F)c2)c(=O)oc1C/C=N/OCc1cccc(Cl)c1Cl	-4	6	28	12	35*	38*	45*
CC1(C(=O)NS(=O)(=O)c2ccccc2Cl)CCN1C(=O)CC1CC1 (configuration not stated)	/	/	2	/	/	/	/
CC(=O)Nc1sc(N/N=C/c2ccccc2)nc1-c1ccc(C)cc1	-7	6	-3	0	0	/	/
COc1ccc(CCC(=O)N2CCCC(Nc3ccc(C)c(C)c3)C2)cc1OC (configuration not stated)	-1	6	-3	1	-3	/	/
CSc1nsc(/C=C/Nc2ccc(O)cc2C)c1C#N	-9	1	111	1	26*	22	33*
COc1ccc(Cl)cc1NC(=O)CN(C)C(=O)Cc1ccsc1	4	0	1	0	2	/	/
CCOC(=O)c1c(NC(=O)CSc2nnc(C)s2)sc2c1CCN(C)C2	-9	4	73*	4	98*	97*	103*
O=C1C=CC(=O)N1CCNc1ncc(C(F)(F)F)cc1Cl	-46	/	3	2	/	/	/
Nc1c(C(=O)N/N=C/c2cccnc2)oc2nc(-c3ccccc3)cc(-c3ccco3)c12	/	5	23	8	58*	100*	103*
Cc1sc2nc(CSc3nc4ccccc4s3)[nH]c(=O)c2c1C	/	0	/	/	42*	52*	64*
CN1CCN(NC(=O)c2cn(-c3ccccc3)nc2-c2cccc(Br)c2)CC1	3	0	46*	0	-6	/	/
O/N=C(\Cn1ccnc1)c1ccccc1	4	/	1	-1	/	/	/
CCOC(=O)c1c(NC(=O)Cc2ccccc2)sc2c1CCN(C)C2	-4	0	-3	8	0	/	/
CCOCCc1nnc(NC(=O)C2CCN(C(=O)c3ccco3)CC2)s1	1	-3	0	0	-3	/	/
O=C(O)c1ccccc1N/N=C/C1=C(N2CCOCC2)C(=C\c2ccccc2)/CC1	6	5	27	9	25*	93*	102*
COc1ccccc1C(=O)NNC(=O)c1cccc(C)c1	1	1	3	3	3	/	/
CC1(c2ccccc2)NC(=O)N(CC(=O)N2CCN(S(=O)(=O)c3cccc([N+](=O)[O-])c3)CC2)C1=O (configuration not stated)	1	2	-5	0	-2	/	/
CN1CCN(C(=O)c2cc3ccccc3[nH]2)CC1	0	2	3	-1	2	/	/
CC(=O)Nc1cccc(-n2nnc(SCC(=O)c3ccccc3)n2)c1	-2	0	-2	-4	-1	/	/
CN(CCC#N)C(=O)COC(=O)c1cc(Cl)cc(Cl)c1N	-3	-7	-7	1	-1	/	/
O=C1c2ccc(-c3ccc(Cl)c(C(F)(F)F)c3)cc2S(=O)(=O)c2cccc(C(=O)N3CCN(c4ccc(Cl)cn4)CC3)c21	2	2	-4	1	/	/	/
CN(C)c1ccc(/C=C2\CCCc3c2nc2ccccc2c3C(=O)O)cc1	-5	-3	6	14	25*	28*	39*
CC(=O)C1=C(C)NC(SCC(=O)c2ccc(-c3ccccc3)cc2)=C(C#N)C1c1cccnc1 (configuration not stated)	/	4	/	/	30*	39*	50*
N#Cc1ccc(-c2ccco2)nc1SCC(=O)c1ccc(Cl)cc1	-33	11	16	17	99*	62*	67*
CCOC(=O)c1c(NC(=O)CCS(=O)(=O)c2ccccc2)sc2c1CCN(C)C2	-3	5	21	3	35*	21	28*
